# According to PubChem BioAssay (NCI):
# Compounds without any hit were thinned out: in the full panel of roughly 79,000, 15% have a hit. A number with no mark means an inactive call. Active and inactive are the calls of the source. Cut-off read from the data, not from the text of the source: active = growth inhibition above about 70%; inactive = the rest.
# Key:
# [1] = NCI Yeast Anticancer Drug Screen. Data for the rad52 strain (AID 147);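 note: 0% = growth of vehicle-treated control cultures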; conditions: S. cerevisiae rad52 mutant growth inhibition, stronger effect = higher value
# Outline: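 Screen used a yeast mutant impaired in DNA repair. After compound exposure, growth was measured. Values reflect inhibition compared with vehicle-treated cells.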
# [2] = NCI Yeast Anticancer Drug Screen. Data for the wt1 strain (AID 149);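 note: 0% = growth of vehicle-treated wt1 cultures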; conditions: S. cerevisiae wt1 strain (SPY 50644) growth inhibition, stronger effect = higher value
# Outline: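 Readout: yeast growth inhibition, normalised to vehicle controls, in the wt1 strain exposed to test compounds.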
# [3] = NCI Yeast Anticancer Drug Screen. Data for the rad50EPP+ strain (AID 151);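 note: 0% = growth of vehicle-treated control cultures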; conditions: S. cerevisiae rad50 mutant strain, stronger effect = higher value
# Outline: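 Exposing the rad50EPP+ strain to each compound, growth was compared with vehicle-only cultures to give inhibition.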
# [4] = NCI Yeast Anticancer Drug Screen. Data for the rad50 strain (AID 155);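 note: 0% = growth of vehicle-only cultures of the same strain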; conditions: S. cerevisiae rad50 strain growth inhibition, stronger effect = higher value
# Outline: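 Compounds were tested on a yeast strain with an engineered DNA damage repair alteration; the reported value is growth inhibition normalised to vehicle treatment.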
# [5] = NCI Yeast Anticancer Drug Screen. Data for the mec2-1 strain (AID 157); conditions: S. cerevisiae mec2-1 strain, stronger effect = higher value
# Outline: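 Readout is yeast growth inhibition, normalised to vehicle-treated controls, in the mec2-1 strain exposed to compound.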
# [6] = NCI Yeast Anticancer Drug Screen. Data for the rad14 strain (AID 159);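 note: 0% = growth of vehicle-treated control cultures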; conditions: S. cerevisiae rad14 strain growth inhibition, stronger effect = higher value
# Outline: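 Compound-treated yeast with a defined DNA-repair lesion; growth inhibition normalised to vehicle-treated cultures.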
# [7] = NCI Yeast Anticancer Drug Screen. Data for the sgs1 mgt1 strain (AID 161);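 note: 0% = growth of cultures given vehicle only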; conditions: S. cerevisiae sgs1 mgt1 strain, stronger effect = higher value
# Outline: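 Compounds are added to genetically altered yeast, and growth is compared with cultures given vehicle alone to give percent inhibition.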
# [8] = NCI Yeast Anticancer Drug Screen. Data for the CLN2oe strain (AID 163);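 note: 0% = growth of vehicle-only control cultures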; conditions: S. cerevisiae CLN2oe strain, stronger effect = higher value
# Outline: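 Values reflect how much compound exposure reduced yeast growth, referenced to vehicle-exposed cells. Assay organism is a strain with a defined genetic change affecting cell-cycle control.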
# [9] = NCI Yeast Anticancer Drug Screen. Data for the cln2 rad14 strain (AID 165);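 note: 0% = growth equal to vehicle treated cultures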; conditions: S. cerevisiae cln2 rad14 strain, stronger effect = higher value
# Outline: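 Relative to vehicle controls, growth inhibition of compound-treated cln2 rad14 yeast was recorded.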
# [10] = NCI Yeast Anticancer Drug Screen. Data for the bub3 strain (AID 167); conditions: S. cerevisiae bub3 mutant strain, stronger effect = higher value
# Outline: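 Growth of a checkpoint-deficient yeast mutant is measured after compound exposure. Values represent inhibition relative to vehicle.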
# [11] = NCI Yeast Anticancer Drug Screen. Data for the wt2 strain (AID 169);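 note: 0% = growth of vehicle-treated yeast cultures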; conditions: S. cerevisiae wt2 strain growth inhibition, stronger effect = higher value
# Outline: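 Values express reduction in yeast growth under compound treatment, referenced to vehicle-treated cells.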
# [12] = NCI Yeast Anticancer Drug Screen. Data for the mlh1 strain (AID 171);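 note: 0% = growth of vehicle-treated control cultures of the same strain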; conditions: S. cerevisiae mlh1 strain growth inhibition, stronger effect = higher value
# Outline: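 Steps: expose the defined-mutant yeast strain to compound; expose a parallel culture to vehicle; measure growth; express compound effect as inhibition relative to the vehicle culture.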
# [13] = NCI Yeast Anticancer Drug Screen. Data for the sgs1 strain (AID 173);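 note: 0% = growth of vehicle-only control cultures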; conditions: S. cerevisiae sgs1 mutant, stronger effect = higher value
# Outline: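 Treat defined-mutant yeast with compound; measure growth; calculate inhibition relative to vehicle-treated cells.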
# [14] = NCI Yeast Anticancer Drug Screen. Data for the mlh1 rad18 strain (AID 175); conditions: S. cerevisiae mlh1 rad18 strain growth inhibition, stronger effect = higher value
# Outline: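 Test agents were incubated with a yeast strain of defined genotype (DNA damage repair defect). Inhibition of growth was derived by comparison with vehicle-exposed cultures.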
# [15] = NCI Yeast Anticancer Drug Screen. Data for the rad18 strain (AID 177); conditions: S. cerevisiae rad18 mutant growth inhibition, stronger effect = higher value
# Outline: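 A genetically defined yeast mutant impaired in DNA damage repair was treated with test compounds, then its growth was measured against cultures receiving vehicle alone.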
# [16] = at 5.0 µM (retest, dose inferred, filed as 0.5)
# [17] = at 50.0 µM (retest, dose inferred, filed as 5.0)
smiles,measurement,setting,value
CCOC(=O)C(C(=O)OCC)=P(c1ccccc1)(c1ccccc1)c1ccccc1,growth inhibition,[1]; at 1.2 µM,0%
same,growth inhibition,[1]; at 3.7 µM,0%
same,growth inhibition,[1]; at 11.0 µM,2%
same,growth inhibition,[1]; at 33.0 µM,0%
same,growth inhibition,[1]; at 100.0 µM,95% (active)
same,growth inhibition,[2]; at 1.2 µM,0%
same,growth inhibition,[2]; at 3.7 µM,1%
same,growth inhibition,[2]; at 11.0 µM,1%
same,growth inhibition,[2]; at 33.0 µM,-3%
same,growth inhibition,[2]; at 100.0 µM,93% (active)
same,growth inhibition,[3]; at 1.2 µM,-2%
same,growth inhibition,[3]; at 3.7 µM,-3%
same,growth inhibition,[3]; at 11.0 µM,-2%
same,growth inhibition,[3]; at 33.0 µM,-1%
same,growth inhibition,[3]; at 100.0 µM,3%
same,growth inhibition,[4]; at 1.2 µM,-58%
same,growth inhibition,[4]; at 3.7 µM,0%
same,growth inhibition,[4]; [16],-2%
same,growth inhibition,[4]; at 11.0 µM,-3%
same,growth inhibition,[4]; at 33.0 µM,-3%
same,growth inhibition,[4]; [17],36%
same,growth inhibition,[4]; at 50.0 µM,12.4%
same,growth inhibition,[4]; at 100.0 µM,96% (active)
same,growth inhibition,[5]; at 1.2 µM,0%
same,growth inhibition,[5]; at 3.7 µM,-1%
same,growth inhibition,[5]; [16],1%
same,growth inhibition,[5]; at 11.0 µM,0%
same,growth inhibition,[5]; at 33.0 µM,0%
same,growth inhibition,[5]; [17],16%
same,growth inhibition,[5]; at 50.0 µM,12.1%
same,growth inhibition,[5]; at 100.0 µM,98% (active)
same,growth inhibition,[6]; at 1.2 µM,0%
same,growth inhibition,[6]; at 3.7 µM,2%
same,growth inhibition,[6]; at 11.0 µM,5%
same,growth inhibition,[6]; at 33.0 µM,6%
same,growth inhibition,[6]; at 100.0 µM,93% (active)
same,growth inhibition,[7]; [16],-10%
same,growth inhibition,[7]; [17],60%
same,growth inhibition,[7]; at 50.0 µM,47%
same,growth inhibition,[8]; at 1.2 µM,0%
same,growth inhibition,[8]; at 3.7 µM,-1%
same,growth inhibition,[8]; at 11.0 µM,-1%
same,growth inhibition,[8]; at 33.0 µM,-2%
same,growth inhibition,[8]; at 100.0 µM,84% (active)
same,growth inhibition,[9]; [16],0%
same,growth inhibition,[9]; [17],-3%
same,growth inhibition,[9]; at 50.0 µM,-2.05%
same,growth inhibition,[10]; at 1.2 µM,-1%
same,growth inhibition,[10]; at 3.7 µM,1%
same,growth inhibition,[10]; [16],-3%
same,growth inhibition,[10]; at 11.0 µM,1%
same,growth inhibition,[10]; at 33.0 µM,-3%
same,growth inhibition,[10]; [17],19%
same,growth inhibition,[10]; at 50.0 µM,5%
same,growth inhibition,[10]; at 100.0 µM,93% (active)
same,growth inhibition,[11]; at 1.2 µM,-2%
same,growth inhibition,[11]; at 3.7 µM,-3%
same,growth inhibition,[11]; at 11.0 µM,-4%
same,growth inhibition,[11]; at 33.0 µM,-9%
same,growth inhibition,[11]; at 100.0 µM,95% (active)
same,growth inhibition,[12]; at 1.2 µM,1%
same,growth inhibition,[12]; at 3.7 µM,-2%
same,growth inhibition,[12]; at 11.0 µM,0%
same,growth inhibition,[12]; at 33.0 µM,1%
same,growth inhibition,[12]; at 100.0 µM,92% (active)
same,growth inhibition,[13]; at 1.2 µM,0%
same,growth inhibition,[13]; at 3.7 µM,0%
same,growth inhibition,[13]; at 11.0 µM,0%
same,growth inhibition,[13]; at 33.0 µM,4%
same,growth inhibition,[13]; at 100.0 µM,94% (active)
same,growth inhibition,[14]; [16],0%
same,growth inhibition,[14]; [17],26%
same,growth inhibition,[14]; at 50.0 µM,21.1%
same,growth inhibition,[15]; at 1.2 µM,1%
same,growth inhibition,[15]; at 3.7 µM,7%
same,growth inhibition,[15]; at 11.0 µM,16%
same,growth inhibition,[15]; at 33.0 µM,12%
same,growth inhibition,[15]; at 100.0 µM,95% (active)
